From PubChem BioAssay (Tox21)
Results filed as inconclusive are left out. Active and inactive are the calls of the source. Calls follow the shape of the dose curve; as a rule, active = well fitted cell-killing curve with a large enough effect in the repeat runs; inconclusive = weak or mixed curves, or effect the other way; inactive = flat fitted curve, though single readings scatter.

Test: cAMP Responsive Elements (CRE) small molecule agonists, cell-based qHTS assay: qHTS cell viability counter screen (AID 2060914); also: nearly all actives have a fitted effect of over 50% in size
Conditions: CRE-bla HEK293T viability, CellTiter-Glo luminescence, 5 h; series mostly up to 92.4 µM; activity change, negative = cytotoxicity: at the top concentration
Procedure, shortened: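 In the same wells as the reporter read, viability of CRE-bla HEK 293T cells was quantified by CellTiter-Glo luminescence after a 3 h compound exposure.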
% is scaled to controls: 0 for no effect and ±100 for the full control effect.

| Structure (SMILES) | activity change, negative = cytotoxicity | Potency |
| --- | --- | --- |
| COP(=O)(O)OP(=O)(O)OC | -1.8% (inactive) |  |
| CC(C)CCOC(=O)c1ccccc1 | 18.2% (inactive) |  |
| O=C1NCCN1 | 0.439% (inactive) |  |
| C[C@]12CCC(=O)C=C1CC[C@@H]1[C@@H]2CC[C@@]2(C)[C@H]1CC[C@]2(O)C(=O)CO | 0.0809% [at 42.5 µM] (inactive) |  |
| CCC[Si](OC)(OC)OC | -12.6% (inactive) |  |
| CCN1CCOCC1 | -0.898% (inactive) |  |
| CCCCCCCCCCCCN |  | inactive |
| CC(C)c1ccc(O)c(C(C)C)c1 | -12.8% (inactive) |  |
| CCN(CC)CC(=O)OCC(=O)[C@@]1(O)CC[C@H]2[C@@H]3CCC4=CC(=O)CC[C@]4(C)[C@H]3[C@@H](O)C[C@@]21C | 3.18% [at 42.5 µM] (inactive) |  |
| O=C(NCCCN1CCOCC1)c1ccc(Cl)cc1 | 4.16% [at 42.5 µM] (inactive) |  |
| CC(C)(C)Cl | 0.807% (inactive) |  |
| CN(C)CCCN1c2ccccc2CCc2ccc(Cl)cc21 |  | inactive |
| CCCC1C(CC)=CC(CC)=CN1c1ccccc1 (stereo not given) | -21.2% (inactive) |  |
| c1ccc(C(O[C@H]2CCCN(CCc3ccc4c(c3)OCO4)C2)c2ccccc2)cc1 | 1.67% [at 42.5 µM] (inactive) |  |
| C[Si](C)O[Si](C)(C)O[Si](C)(C)O[Si](C)C | 10.9% (inactive) |  |
| CCc1c(C(=O)O)c(=O)cnn1-c1ccc(Cl)cc1 | -0.755% (inactive) |  |
| CC(C)(C)c1csc(-c2cc3cc(OCc4ccccc4CC(=O)O)ccc3o2)n1 | -19.7% (inactive) |  |
| C=CC(C)(C)C | -0.611% (inactive) |  |
| CC(C)CCOC(=O)CC(C)C | -9.84% (inactive) |  |
| CC1=C(/C=C/C(C)=C/C=C/C(C)=C/C(=O)O)C(C)(C)CCC1 |  | inactive |

| Structure (SMILES) | activity change, negative = cytotoxicity | Potency |
| --- | --- | --- |
| Clc1cc(Cl)cc(Cl)c1 | -1.63% (inactive) |  |
| Nc1ncn([C@@H]2O[C@H](CO)[C@@H](O)[C@H]2O)c(=O)n1 | 13.3% [at 42.5 µM] (inactive) |  |
| O=CCc1ccccc1 |  | inactive |
| C[C@]12CC[C@H]3C(=CCc4cc(O)ccc43)[C@@H]1CCC2=O | -10.1% (inactive) |  |
| CCOC(=O)COc1ccc2c(c1)CC(NCC(O)c1cccc(Cl)c1)CC2 (stereo not given) | 0.534% (inactive) |  |
| O=C=Nc1ccc(Cc2ccc(N=C=O)cc2)cc1 |  | inactive |
| Nc1nc2ccc(OC(F)(F)F)cc2s1 | -7.73% [at 42.5 µM] (inactive) |  |
| CCCCCCOc1ccc(O)cc1 | -13.1% (inactive) |  |
| Cc1cc(=O)n(-c2ccccc2)n1C |  | inactive |
| CN(C)C(=O)NC1(c2ccccc2)CCN(CC[C@@]2(c3ccc(F)c(F)c3)CN(C(=O)c3ccccc3)CCO2)CC1 | 22% (inactive) |  |
| C=CCc1ccccc1OCC(O)CNC(C)C (stereo not given) | -4.68% [at 42.5 µM] (inactive) |  |
| CC(CC(C)(C)C)CC(C)(C)CC(C)(C)C (stereo not given) | 15.8% [at 42.5 µM] (inactive) |  |
| CCN1CC(CCN2CCOCC2)C(c2ccccc2)(c2ccccc2)C1=O (stereo not given) | 3.59% [at 42.5 µM] (inactive) |  |
| CCCCCCC1CCCC(=O)O1 (stereo not given) | -10.1% (inactive) |  |
| CC(C)CCCCCCN | 2.41% (inactive) |  |
| OCCN1CCNCC1 |  | inactive |
| C#C[C@]1(OC(C)=O)CC[C@H]2[C@@H]3CCC4=C[C@@H](OC(C)=O)CC[C@@H]4[C@H]3CC[C@@]21C | -22.7% [at 42.5 µM] (inactive) |  |
| C[N+](C)(C)CCCCCCCCCC[N+](C)(C)C | -1.9% [at 42.5 µM] (inactive) |  |
| CC(=O)OCCOC(C)=O |  | inactive |
| CCCCC(CC)COS(=O)(=O)O (stereo not given) | -6.44% (inactive) |  |
